Source: PubChem BioAssay AID720568 (Broad Institute, 2013)
Measured potencies and affinities stand elsewhere. Active and inactive are the calls of the source. The rule behind the calls is not given here.

Experiment: toxicity toward HepG2 hepatoma cells – cell-based, dry powder samples, cytotoxicity control, dose response (AID 720568)

SMILES | outcome
Cc1ccc(C(=O)c2cc([N+](=O)[O-])ccc2N2CCOCC2)cc1C | inactive
COc1ccccc1-c1nnc(SCc2ccccc2)o1 | inactive
COc1ccc2c(COC(=O)c3cccc(S(=O)(=O)NCC(C)C)c3)cc(=O)oc2c1 | inactive
CCOc1ccc(S(=O)(=O)NCc2ccccn2)cc1NC(=O)c1ccccc1F | inactive
Cc1cnc(NC(=O)c2cc(S(=O)(=O)N(C)C)ccc2N2CCCC2)s1 | inactive
Cc1cccc(C)c1OCCNC(=O)C(=O)NCc1ccco1 | inactive
Cc1cc(NC(=O)CSc2nc(-c3ccco3)cc(C(F)(F)F)n2)no1 | inactive
O=C(N/N=C/c1ccc(Cl)cc1)c1sccc1OCc1ccc(F)cc1 | inactive
CCCNS(=O)(=O)c1cccc(C(=O)OCc2cc(=O)oc3cc(OC)ccc23)c1 | inactive
COc1ccc(NC(=O)C(=O)c2cn(CC(=O)N3CCCC3)c3ccccc23)cc1 | inactive
CCC1=Nc2cc(C(=O)NCCCOC)ccc2Sc2ccccc21 | inactive
CC(=O)N1CCC(=O)c2cc3ccccc3cc21 | inactive
CCN(CC)CCC(=O)Nc1cccc2c1C(=O)c1ccccc1C2=O | inactive
O=C(Cc1ccccc1)c1nnc(-c2ccccc2)o1 | inactive
COc1cc(-c2nnc(SCC3(c4ccc(Br)cc4)OCCO3)o2)cc(OC)c1OC | inactive
COC(=O)c1cn(C(=O)c2ccc(OC)cc2)c2ccccc12 | inactive
Cc1ccc(CCC(=O)Nc2ncc(Cc3cc(Cl)ccc3Cl)s2)o1 | inactive
COc1ccc(-c2nnc(SCc3ccccc3)o2)cc1 | inactive
CCOC(=O)c1ccc(Oc2cc(C)nc(SC)n2)cc1 | inactive

SMILES | outcome
CCOC(=O)COc1cccc2c(=O)n(CC(=O)NCc3ccccc3)ccc12 | inactive
CC(=O)c1cccc(NC(=O)CSc2ncc(C(=O)Nc3ccccc3)c(=O)n2C)c1 | inactive
COc1cccc(N2CCN(C(=O)c3ccc(CS(=O)c4ccc(C)cc4)o3)CC2)c1 (stereo not drawn) | inactive
C/C(=N\NC(=O)c1c([N+](=O)[O-])c(C)nn1C)c1ccc(NC(=O)C2CCCC2)cc1 | inactive
Cc1ccc(Oc2ccc(S(=O)(=O)N3CCOCC3)cc2C(N)=O)c(-n2nc3ccccc3n2)c1 | inactive
Cc1cc(C)cc(C(=O)N2CC(=O)Nc3ccccc32)c1 | inactive
CCn1c2ccccc2c2cc(NC(=O)c3cc(OC)c(OC)c(OC)c3)ccc21 | inactive
COc1ccccc1OCC(=O)NNC(=O)c1ccoc1C | inactive
COc1ccccc1CSc1nnc(-c2ccccc2)o1 | inactive
CCCOC(=O)c1[nH]c2c(c1C)C(=O)CC(c1cccs1)C2 (stereo not drawn) | inactive
Cc1cc(C)nc(/N=C(\N)Nc2ccc(OCc3ccccc3)cc2)n1 | inactive
Cc1cc(=O)[nH]c(N/N=C/c2cc(C)n(CC(F)(F)F)c2C)n1 | inactive
Brc1ccc(CSc2nnc(-c3ccccc3)o2)cc1 | inactive
Cc1ccc(/C=N/NC(=O)C2COc3ccccc3O2)s1 (stereo not drawn) | inactive
Cc1[nH][nH]c(=O)c1C(c1ccc(-c2ccc(Cl)c(Cl)c2)o1)c1c(C)[nH][nH]c1=O | inactive
CCN(CC)CCCNc1nc2cc(OC)c(OC)cc2c2nc(-c3ccccc3)nn12 | inactive
CCCCOc1ccccc1C1CC(=O)NC2=C1C(=O)CCC2 (stereo not drawn) | inactive
CCOc1ccc(NC(=O)c2cc(OC)nc3ccccc23)cc1 | inactive
COc1cc(Nc2c3c(nc4ccccc24)CCCC3)cc(OC)c1OC | inactive
